Only some compounds are listed: those with a hit (about 1.7% of all), similar ones and a draw of the others.
TRPML1 ag = qHTS for Agonists of the Human Mucolipin Transient Receptor Potential 1 (TRPML1); TRPML1-expressing cells, Ca2+ dye fluorescence, FDSS; activation, % (concentration not given with the values); 0.12% of 410,000 active; AID 624414, 2012; in the data active = activation above about 50%; inconclusive = mostly about 30% to 49%; note: 0% is about no effect
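Agonist activity was taken from a 110 s kinetic Ca2+ dye read on the FDSS after pinning compounds onto TRPML1-DL cells. The cells were seeded at 1,500/well with Tet inducer, incubated about 16 h, then dye-loaded at room temperature.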
TRPML1 blocker = qHTS for Inhibitors of the Human Mucolipin Transient Receptor Potential 1 (TRPML1); TRPML1-inducible cells, Ca2+ dye fluorescence, FDSS; stronger effect = lower value; inhibition of EC80 agonist-evoked calcium signal; Mucolipin-1 (Homo sapiens), Q9GZU1; activity change, negative = inhibition, % (concentration not given with the values); 0.02% of 390,000 active; AID 624415, 2012; in the data active = activity change below about -50%; inconclusive = between about -30% and that limit;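 note: stimulus is agonist 54-4 at its EC80 concentration; % is set by controls: 0 for no effect and ±100 for the full control effect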
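Calcium fluorescence in TRPML1-DL cells induced overnight with Tet: a 110 s read after compound pin addition, then a 110 s antagonist read after challenge with 54-4 at 4 uM final (EC80).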
hERG WT inh = qHTS for Inhibitors of KCHN2 3.1: Wildtype qHTS | U2OS, BacMam KCNH2, thallium flux FluxOr; stronger effect = lower value | Voltage-gated inwardly rectifying potassium channel KCNH2 (Homo sapiens), Q12809 | 0.37% of 340,000 active | activity change, % at 1.84 µM;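 active = maximum activity change below -70%; inconclusive = maximum activity change between -70% and -50%; inactive = maximum activity change above -50%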; note: % is set by controls: 0 for no effect and ±100 for the full control effect
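U2OS cells transduced with wild-type KCNH2 virus are loaded with FluxOr dye for 45 min, and thallium flux is measured in kinetic reads before and after stimulation buffer. Rate constants are normalized to DMSO controls.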
TRHR enhancer-1 = qHTS for Small Molecule Agonists and Allosteric Enhancers of Human TRH Receptor: Primary Screen for Enhancers | Thyrotropin-releasing hormone receptor (Homo sapiens), P34981 | TRHR cells, fluo-8 calcium fluorescence, EC20 TRH enhancement | enhancement, % at 2 µM | 0.66% of 360,000 active; in the data active = enhancement above about 30%; note: 0% is about no effect
Target sequence (P34981 whole entry, looked up): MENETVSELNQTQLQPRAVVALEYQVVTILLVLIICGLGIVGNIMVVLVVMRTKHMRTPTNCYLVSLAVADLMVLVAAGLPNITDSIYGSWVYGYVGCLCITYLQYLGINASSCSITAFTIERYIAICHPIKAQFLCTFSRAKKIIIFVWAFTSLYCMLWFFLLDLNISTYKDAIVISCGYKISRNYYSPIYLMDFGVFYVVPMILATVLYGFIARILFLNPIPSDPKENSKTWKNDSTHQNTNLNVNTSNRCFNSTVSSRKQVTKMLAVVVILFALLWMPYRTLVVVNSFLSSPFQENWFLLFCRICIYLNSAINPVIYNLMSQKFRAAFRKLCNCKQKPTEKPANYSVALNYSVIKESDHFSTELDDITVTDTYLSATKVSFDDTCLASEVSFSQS
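TRHR-expressing cells loaded with fluo-8 calcium dye were read kinetically (ex 480/em 530) during compound addition, then stimulated with an EC20 of TRH (10 nM final). Enhancement of the Gq-mediated intracellular calcium response was scored.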
KCNH2 3.1 inh = qHTS for Inhibitors of KCHN2 3.1: Mutant qHTS; 0.95% of 340,000 active; activity change, % (tested at about 1.8 µM); AID 720553, 2013; Potassium voltage-gated channel subfamily H member 2, brain isoform KCNH2 3.1 (human); U2OS KCNH2 3.1, thallium flux FluxOr; stronger effect = lower value;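 active = maximum activity change below -70%; inconclusive = maximum activity change from -70% to -50%; inactive = maximum activity change above -50%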;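 note: thallium influx rate constant from kinetic fluorescence after stimulation buffer; % is set by controls: 0 for no effect and ±100 for the full control effect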
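Steps: virus added to U2OS suspension (4 h, RT, dark); medium with 10% FBS added, cells plated, 37 C overnight; FluxOr/Red40 loading buffer 45 min RT; stimulation buffer, 2 min kinetic read; rate constant normalized.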
TRHR agonist-1 = qHTS for Small Molecule Agonists and Allosteric Enhancers of Human TRH Receptor: Primary Screen for Agonists. Thyrotropin-releasing hormone receptor (Homo sapiens), P34981. TRHR cells, calcium flux fluo-8, FDSS agonist mode. activation, % at 2 µM. 0.18% of 360,000 active; in the data active = activation above about 30%; note: 0% is about no effect
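TRHR-expressing cells loaded with fluo-8 calcium dye; 23 nL library compound pin-transferred, kinetic FDSS fluorescence (Ex 480/Em 530) recorded about 180 s for agonist-induced calcium release, before a 10 nM TRH EC20 addition for potentiator mode.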
TRHR enhancer-2 = qHTS for Small Molecule Agonists and Allosteric Enhancers of Human TRH Receptor: Confirmation Screen for Enhancers; activity change, negative = inhibition, % at 46.1 µM; TRH receptor cell assay, enhancer confirmation qHTS; 970 tested, under 10 active; AID 493076, 2011; shares compounds with TRHR enhancer-1;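 note: compound effect scored on response to added TRH at EC20 of 10 nM; 0% is about no effect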
TRHR agonist-2 = qHTS for Small Molecule Agonists and Allosteric Enhancers of Human TRH Receptor: Confirmation Screen for Agonists; TRHR-expressing cells, agonist activation read-out; Potency, µM (doses to about 46.1 µM), for the others: top-dose activation, actives largely listed as activators; shares compounds with TRHR enhancer-1; 8% of 970 active; note: potency is the fitted concentration of half-maximal effect; 0% is about no effect; nearly all actives have a fitted effect of over 75% in size
The depositor's hits bear a star; i = inactive; ? = inconclusive; . = no result shown. Unless noted, calls come from the whole dose curve; as a rule, active = well fitted curve in the direction sought with a large enough effect; inconclusive = small, poorly fitted or top-dose-only effect, or another doubt; inactive = no such curve, though single readings can be large; an effect the other way counts as inactive or inconclusive.

SMILES | TRPML1 ag | TRPML1 blocker | hERG WT inh | TRHR enhancer-1 | KCNH2 3.1 inh | TRHR agonist-1 | TRHR enhancer-2 | TRHR agonist-2
COC(=O)COc1ccc(S(=O)(=O)Nc2cc([N+](=O)[O-])ccc2C)cc1 | 0 | 3 | 1 | 45* | 11 | 0 | 4 | -1%
CC(=O)OC[C@@H]1CN(Cc2ccccc2)C[C@H](n2cnc3c(NC4CCCC4)ncnc32)O1 | -1 | . | . | . | . | . | . | .
COc1ccc(Cl)c(Cn2cnc3c(cnn3C(C)(C)C)c2=O)c1F | 3 | -11 | . | . | . | . | . | .
Cc1ccc(C(=O)Nc2ccccc2C(=O)N2CCN(c3ccccc3)CC2)cc1 | 0 | -5 | -2 | 7 | 1 | 0 | . | .
CCn1c(=O)c2cc(C(=O)NCCc3cc(OC)ccc3OC)sc2c2ccccc21 | 0 | 20 | . | -8 | . | 0 | . | .
Clc1ccccc1-c1nnc2sc(-c3ccc(Br)o3)nn12 | 2 | -10 | -8 | -5 | 3 | 28 | -14 | 1%
COc1ccc(CN(C)C(=O)C2CC(=O)N(c3ccc4c(c3)OCCO4)C2)c(OC)c1 (centres undefined) | 3 | -9 | 0 | 65* | -3 | -2 | -8 | -1%
Cc1ccc(O)c(C(=O)c2cc(C#N)c3nc4ccccc4n3c2)c1 | 8 | -1 | -2 | 1 | 15 | 42* | -2 | ?
OC[C@@H]1CN(C2CCCC2)C[C@H](n2cnc3c(NC4CC4)ncnc32)O1 | 0 | . | . | . | . | . | . | .
COc1cc(/C=C(\C#N)c2[nH]nc(N)c2C#N)cc(OC)c1O | 5 | -5 | 6 | 20 | -7 | 62* | 9 | ?
Nc1cc(-c2ccccc2)c[nH]c1=O | . | . | . | 1 | . | 1 | . | .
O=C(NC1CCCc2ccccc21)c1cnn2c1NC(=C1CC1)C=C2C(F)F (centres undefined) | 0 | . | . | . | . | . | . | .
COc1cc(C(=O)NC2CCCC2)c(Br)c(OC)c1OC | -1 | 5 | i | 49* | 5 | 0 | -1 | 5%
COC(=O)C1=C(C(=O)c2ccccc2)C(c2ccccc2)n2nnnc2N1 (centres undefined) | 0 | 14 | i | 62* | -9 | 1 | 1 | -1%
CC(CCc1ccccc1)NC(=O)Cn1cccc1C(=O)c1ccccc1 (centres undefined) | -1 | 8 | 10 | 46* | -6 | -1 | ? | 3%
CC1CCCN(C(=O)Cn2nnc(-c3ccc(S(C)(=O)=O)cc3)n2)C1 (centres undefined) | 0 | -10 | 13 | 41* | 0 | 0 | -3 | -1%
Cc1cc2c(s1)c1cnn(Cc3ccc(F)c(Cl)c3)c(=O)c1n2C | . | . | . | 0 | . | 0 | . | .
Cc1ccc(S(=O)(=O)N2CCN(C(=O)CCc3c[nH]c4ccccc34)CC2)cc1 | -1 | -3 | -4 | 0 | 4 | 0 | . | .
COc1ccc(COC(=O)C2=C(C)NC(=O)NC2c2ccccc2OC(C)C)cc1 (centres undefined) | -1 | 8 | -7 | 48* | -8 | 1 | -3 | 3%
